Measured values from PubChem BioAssay (NCI).
The panel holds about 79,000 compounds, 15% with a hit somewhere; the sample as a whole holds those more often. Active and inactive are the calls of the source. Cut-off read from the data, not from the text of the source: active = growth inhibition above about 70%; inactive = the rest.

Tests used:
[1] = NCI Yeast Anticancer Drug Screen. Data for the rad52 strain (AID 147);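 note: 0% = growth of vehicle-treated control cultures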; conditions: S. cerevisiae rad52 mutant growth inhibition, active compounds read high
Procedure, shortened: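 The repair-mutant yeast strain was incubated with compounds, then growth was read and inhibition derived relative to vehicle.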

[2] = NCI Yeast Anticancer Drug Screen. Data for the wt1 strain (AID 149);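 note: 0% = growth of vehicle-treated wt1 cultures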; conditions: S. cerevisiae wt1 strain (SPY 50644) growth inhibition, active compounds read high
Procedure, shortened: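 Vehicle-normalised growth inhibition; strain wt1; compound exposure.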

[3] = NCI Yeast Anticancer Drug Screen. Data for the rad50EPP+ strain (AID 151);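 note: 0% = growth of vehicle-treated control cultures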; conditions: S. cerevisiae rad50 mutant strain, active compounds read high
Procedure, shortened: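 Vehicle-normalised growth inhibition; rad50EPP+ yeast strain, altered in DNA damage repair, compound-treated.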

[4] = NCI Yeast Anticancer Drug Screen. Data for the mgt1 strain (AID 153); conditions: S. cerevisiae mgt1 mutant growth inhibition, active compounds read high
Procedure, shortened: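 Vehicle-normalized growth inhibition is determined in mgt1 yeast, a strain selected for a defined alteration in DNA repair or cell cycle control.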

[5] = NCI Yeast Anticancer Drug Screen. Data for the rad50 strain (AID 155);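 note: 0% = growth of vehicle-only cultures of the same strain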; conditions: S. cerevisiae rad50 strain growth inhibition, active compounds read high
Procedure, shortened: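 A DNA repair-deficient yeast mutant serves as the test organism; compound-induced growth inhibition is calculated against vehicle-treated cells.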

[6] = NCI Yeast Anticancer Drug Screen. Data for the mec2-1 strain (AID 157); conditions: S. cerevisiae mec2-1 strain, active compounds read high
Procedure, shortened: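 Mutant yeast (mec2-1) grown with compound; growth inhibition relative to vehicle control reported.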

[7] = NCI Yeast Anticancer Drug Screen. Data for the rad14 strain (AID 159);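 note: 0% = growth of vehicle-treated control cultures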; conditions: S. cerevisiae rad14 strain growth inhibition, active compounds read high
Procedure, shortened: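 Vehicle-treated cultures served as the baseline for growth inhibition of a DNA repair-mutant yeast strain exposed to each compound.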

[8] = NCI Yeast Anticancer Drug Screen. Data for the sgs1 mgt1 strain (AID 161);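 note: 0% = growth of cultures given vehicle only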; conditions: S. cerevisiae sgs1 mgt1 strain, active compounds read high
Procedure, shortened: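 Growth of a repair-deficient yeast mutant was monitored after compound treatment and expressed as inhibition relative to vehicle-treated cultures.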

[9] = NCI Yeast Anticancer Drug Screen. Data for the CLN2oe strain (AID 163);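 note: 0% = growth of vehicle-only control cultures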; conditions: S. cerevisiae CLN2oe strain, active compounds read high
Procedure, shortened: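 Compounds are applied to yeast harbouring a defined cell-cycle control change; reduced growth compared with vehicle-treated controls gives the value.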

[10] = NCI Yeast Anticancer Drug Screen. Data for the cln2 rad14 strain (AID 165);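 note: 0% = growth equal to vehicle treated cultures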; conditions: S. cerevisiae cln2 rad14 strain, active compounds read high
Procedure, shortened: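 Readout is yeast growth inhibition versus vehicle-treated controls, using a strain with cln2 and rad14 alterations exposed to compound.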

[11] = NCI Yeast Anticancer Drug Screen. Data for the bub3 strain (AID 167); conditions: S. cerevisiae bub3 mutant strain, active compounds read high
Procedure, shortened: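 Inhibition values come from growth of compound-treated mutant yeast normalised to vehicle-treated controls.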

[12] = NCI Yeast Anticancer Drug Screen. Data for the wt2 strain (AID 169);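 note: 0% = growth of vehicle-treated yeast cultures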; conditions: S. cerevisiae wt2 strain growth inhibition, active compounds read high
Procedure, shortened: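 Against vehicle-treated controls, the growth of yeast exposed to each compound was compared, and the inhibition was recorded.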

[13] = NCI Yeast Anticancer Drug Screen. Data for the sgs1 strain (AID 173);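 note: 0% = growth of vehicle-only control cultures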; conditions: S. cerevisiae sgs1 mutant, active compounds read high
Procedure, shortened: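 Each compound was added to cultures of the altered yeast strain. Growth was recorded, and inhibition was derived by comparison with vehicle controls.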

[14] = NCI Yeast Anticancer Drug Screen. Data for the mlh1 rad18 strain (AID 175); conditions: S. cerevisiae mlh1 rad18 strain growth inhibition, active compounds read high
Procedure, shortened: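 Genetically defined yeast (DNA repair-deficient) exposed to compounds; growth inhibition determined relative to vehicle.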

[15] = NCI Yeast Anticancer Drug Screen. Data for the rad18 strain (AID 177); conditions: S. cerevisiae rad18 mutant growth inhibition, active compounds read high
Procedure, shortened: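 Vehicle-treated cultures served as the baseline for scoring compound-induced growth inhibition in DNA-repair-mutant yeast.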

[16] = at 5.0 µM (retest, dose inferred, filed as 0.5)
[17] = at 50.0 µM (retest, dose inferred, filed as 5.0)

Measured: growth inhibition

CCC(C)COC(=O)Nc1cccc(Cl)c1 (stereo not drawn)
inactive: [1]; at 1.2 µM 5% | [1]; at 3.7 µM 6% | [1]; at 11.0 µM 11% | [1]; at 33.0 µM 59% | [2]; at 1.2 µM 1% | [2]; at 3.7 µM -1% | [2]; at 11.0 µM 0% | [2]; at 33.0 µM 6% | [3]; at 1.2 µM 6% | [3]; at 3.7 µM 15% | [3]; at 11.0 µM 39% | [3]; at 33.0 µM 61% | [4]; at 1.2 µM -7% | [4]; at 3.7 µM 0% | [4]; at 11.0 µM -8% | [4]; at 33.0 µM 29% | [5]; at 1.2 µM 9% | [5]; at 3.7 µM 22% | [5]; [16] -7% | [5]; at 11.0 µM 25% | [5]; at 33.0 µM 68% | [5]; [17] 54% | [6]; at 1.2 µM -5% | [6]; at 3.7 µM -10% | [6]; [16] -1% | [6]; at 11.0 µM -34% | [6]; at 33.0 µM -1% | [6]; [17] 32% | [7]; at 1.2 µM 3% | [7]; at 3.7 µM 2% | [7]; at 11.0 µM 2% | [7]; at 33.0 µM 34% | [8]; [16] -4% | [8]; [17] 53% | [9]; at 1.2 µM 0% | [9]; at 3.7 µM 1% | [9]; at 11.0 µM -7% | [9]; at 33.0 µM 4% | [10]; [16] -24% | [10]; [17] 1% | [11]; at 1.2 µM -2% | [11]; at 3.7 µM -4% | [11]; [16] -14% | [11]; at 11.0 µM 12% | [11]; at 33.0 µM 27% | [11]; [17] 25% | [12]; at 1.2 µM -2% | [12]; at 3.7 µM -2% | [12]; at 11.0 µM -2% | [13]; at 1.2 µM 0% | [13]; at 3.7 µM 2% | [13]; at 11.0 µM 7% | [14]; [16] -9% | [14]; [17] 69% | [15]; at 1.2 µM 4% | [15]; at 3.7 µM 5% | [15]; at 11.0 µM 1% | [15]; at 33.0 µM 27%
active: [1]; at 100.0 µM 91% | [2]; at 100.0 µM 99% | [3]; at 100.0 µM 72% | [4]; at 100.0 µM 99% | [5]; at 50.0 µM 98.9% | [5]; at 100.0 µM 99% | [6]; at 50.0 µM 98.1% | [6]; at 100.0 µM 98% | [7]; at 100.0 µM 99% | [8]; at 50.0 µM 98.8% | [9]; at 100.0 µM 99% | [10]; at 50.0 µM 97.5% | [11]; at 50.0 µM 98.6% | [11]; at 100.0 µM 99% | [12]; at 33.0 µM 82% | [12]; at 100.0 µM 99% | [13]; at 33.0 µM 87% | [13]; at 100.0 µM 99% | [14]; at 50.0 µM 97.5% | [15]; at 100.0 µM 98%

CCCCCCCCNCCCCCCCC
active: [1]; at 11.0 µM 76% | [1]; at 33.0 µM 99% | [1]; at 100.0 µM 99% | [2]; at 33.0 µM 96% | [2]; at 100.0 µM 99% | [3]; at 33.0 µM 92% | [3]; at 100.0 µM 99% | [4]; at 11.0 µM 97% | [4]; at 33.0 µM 100% | [4]; at 100.0 µM 100% | [5]; at 11.0 µM 96% | [5]; at 33.0 µM 98% | [5]; [17] 99% | [5]; at 50.0 µM 99.5% | [5]; at 100.0 µM 98%
inactive: [1]; at 1.2 µM 4% | [1]; at 3.7 µM 18% | [2]; at 1.2 µM 0% | [2]; at 3.7 µM 2% | [2]; at 11.0 µM 29% | [3]; at 1.2 µM 1% | [3]; at 3.7 µM -1% | [3]; at 11.0 µM 24% | [4]; at 1.2 µM 12% | [4]; at 3.7 µM 29% | [5]; at 1.2 µM 6% | [5]; at 3.7 µM 3% | [5]; [16] 67% | [6]; at 1.2 µM 2% | [6]; at 3.7 µM 13%
